We go through five compounds from paper PMC11062922 (Nature Chemical Biology, 2023).

Common to all, as to design: species or system human, MV4-11 + K-562 + COLO205 + SK-N-BE2 + OVCAR-8
Assay [1] relates to CDK7. To be noted: read-out: apparent Kd; compound concentrations: 100 nM and 1000 nM (sheet 'Samples'), CATDS: 0.117624966951351; n = 1.
The test system of assay [2] is ERCC2. Particulars: read-out: apparent Kd; compound concentrations: 100 nM and 1000 nM (sheet 'Samples'), CATDS: 0.117960560736162; n = 1.
The test system of assay [3] is FER. Particulars: read-out: apparent Kd, compound concentrations: 100 nM and 1000 nM (sheet 'Samples'), n = 1.
The subject of assay [4] is GAK. To be noted: read-out: apparent Kd, compound concentrations: 100 nM and 1000 nM (sheet 'Samples'), n = 1.
The subject of assay [5] is PIK3CA. To be noted: read-out: apparent Kd; compound concentrations: 100 nM and 1000 nM (sheet 'Samples'), CATDS: 0.31694320747902399; n = 1.
For assay [6], the system named is TNK1. To be noted: read-out: apparent Kd, compound concentrations: 100 nM and 1000 nM (sheet 'Samples'), n = 1.
For assay [7], the system named is TNK2. Particulars: read-out: apparent Kd; compound concentrations: 100 nM and 1000 nM (sheet 'Samples'), CATDS: 0.149039092060825; n = 1.
For assay [8], the system named is CDKL5. To be noted: read-out: apparent Kd; compound concentrations: 100 nM and 1000 nM (sheet 'Samples'), CATDS: 0.14258501509608601; n = 1.
The test system of assay [9] is MAPK10. To be noted: read-out: apparent Kd, compound concentrations: 100 nM and 1000 nM (sheet 'Samples'), n = 1.
Assay [10] relates to MAPK14. To be noted: read-out: apparent Kd; compound concentrations: 100 nM and 1000 nM (sheet 'Samples'), CATDS: 0.62465881952288804; n = 1.
In assay [11] the test system is MAPK9. Particulars: read-out: apparent Kd, compound concentrations: 100 nM and 1000 nM (sheet 'Samples'), n = 1.
Assay [12] deals with MAPKAPK2. Particulars: read-out: apparent Kd; compound concentrations: 100 nM and 1000 nM (sheet 'Samples'), CATDS: 0.37042886154437599; n = 1.
For assay [13], the system named is CLK1. To be noted: read-out: apparent Kd; compound concentrations: 100 nM and 1000 nM (sheet 'Samples'), CATDS: 4.8485832065687497E-2; n = 1.
Assay [14] has as its system CLK4. To be noted: read-out: apparent Kd; compound concentrations: 100 nM and 1000 nM (sheet 'Samples'), CATDS: 5.2281896734728002E-2; n = 1.
Assay [15] has as its system CSNK1D. To be noted: read-out: apparent Kd; compound concentrations: 100 nM and 1000 nM (sheet 'Samples'), CATDS: 4.52776824202724E-2; n = 1.
Assay [16] relates to CSNK1E. Particulars: read-out: apparent Kd; compound concentrations: 100 nM and 1000 nM (sheet 'Samples'), CATDS: 4.2697744465197598E-2; n = 1.
The test system of assay [17] is EIF2AK1. Particulars: read-out: apparent Kd; compound concentrations: 100 nM and 1000 nM (sheet 'Samples'), CATDS: 4.8293070245640599E-2; n = 1.
The test system of assay [18] is IGF1R. To be noted: read-out: apparent Kd; compound concentrations: 100 nM and 1000 nM (sheet 'Samples'), CATDS: 5.4863623433827502E-2; n = 1.
The subject of assay [19] is INSR. Particulars: read-out: apparent Kd; compound concentrations: 100 nM and 1000 nM (sheet 'Samples'), CATDS: 6.5997959622395005E-2; n = 1.
In assay [20] the test system is MAPK8. To be noted: read-out: apparent Kd; compound concentrations: 100 nM and 1000 nM (sheet 'Samples'), CATDS: 0.131985587437009; n = 1.
Assay [21] concerns PTK2B. Particulars: read-out: apparent Kd; compound concentrations: 100 nM and 1000 nM (sheet 'Samples'), CATDS: 8.3393690442652907E-2; n = 1.
The test system of assay [22] is TTK. Particulars: read-out: apparent Kd; compound concentrations: 100 nM and 1000 nM (sheet 'Samples'), CATDS: 6.1430797612991001E-2; n = 1.
The test system of assay [23] is CDK4. To be noted: read-out: apparent Kd; compound concentrations:100 nM and 1000 nM (sheet 'Samples'); n = 1.
For assay [24], the system named is NNT. To be noted: read-out: apparent Kd; compound concentrations:100 nM and 1000 nM (sheet 'Samples'); n = 1.
Assay [25] concerns CDK9. Particulars: read-out: apparent Kd; compound concentrations:100 nM and 1000 nM (sheet 'Samples'); n = 1.
Assay [26] has as its system NEK3. To be noted: read-out: apparent Kd; compound concentrations:100 nM and 1000 nM (sheet 'Samples'); n = 1.

Read-outs that look alike come from different tables or passages of the source.

With `Nc1c(C(=O)c2cccc(C(O)CO)c2)cnn1-c1ccc(F)cc1` (stereo not shown) [RO3200567-000], the potency estimated from few doses in [1] is 1730 nM; in [2], 1710 nM; in assay [3] (CATDS: 0.13650868273140601) it was 1200 nM; in [4] (CATDS: 0.12538076296612899), 1460 nM; in [5] it was 285 nM; in assay [6] (CATDS: 0.145879794624587), 1040 nM. In addition, the potency estimated from few doses in [7] is 993 nM.
On to `Cl.Cn1c(=O)c(Oc2ccc(F)cc2F)cc2cnc(N[C@H]3CCOC3)nc21` [RO3311017-001], for which the potency estimated from few doses in assay [8] was 1540 nM; in assay [9] (CATDS: 0.149195814483779), 1260 nM; in [10] it was 19.2 nM; in assay [11] (CATDS: 0.14319279027503101) it was 1510 nM; in [12], 54.5 nM.
Turning to `CCCN1CCC(c2ccc(Nc3nc(Nc4cc(F)ccc4C(N)=O)c4cc[nH]c4n3)c(OC)c2)CC1` [GSK1326255A], the potency estimated from few doses in assay [13] was 1210 nM; in assay [14], 912 nM; in assay [15], 1610 nM; in assay [16], 2150 nM; in assay [17], 1230 nM; in assay [3] (CATDS: 4.7949039435888803E-2), 1260 nM. Besides, the potency estimated from few doses in assay [4] (CATDS: 0.152402490696291) is 82.5 nM; in assay [18] it was 775 nM; in assay [19], 449 nM; in assay [9] (CATDS: 0.16896566157677501), 70.3 nM; in assay [20], 104 nM; in assay [11] (CATDS: 0.113022620554471), 137 nM. The potency estimated from few doses in assay [21] is 253 nM; in [6] (CATDS: 0.131122015547642), 106 nM; in assay [22] it was 548 nM.
Take `O=C1NC(=O)C(c2ccc(Cl)cc2)=C1Nc1ccc(O)cc1` [SB-340867]: the potency estimated from few doses was 1970 nM in assay [23] and 1720 nM in [24].
For the compound `Nc1n[nH]c2cnc(-c3ccccc3)cc12` [SB-642124-AAA], the potency estimated from few doses in assay [25] was 1400 nM; in [26], 1820 nM.
